This is an account of results in PubChem BioAssay (NCI).

“And” between values parts separate entries of the source, which are not always exact repeats. Equal values may be shown once. This is part of a sample that, as a whole, favours compounds with a hit. Of some 79,000 tested, about 15% had one in any assay. A number with no mark means an inactive call. The source made the active and inactive calls. Rule as the data show it: active = growth inhibition above about 70%; inactive = the rest.

A short description of assay [1]: NCI Yeast Anticancer Drug Screen. Data for the rad50 strain (AID 155).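 Also: 0% = growth of vehicle-only cultures of the same strain.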 To be noted: S. cerevisiae rad50 strain growth inhibition; at 50.0 µM; hits give high values. The gist of the method:
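A DNA repair-deficient yeast mutant serves as the test organism; compound-induced growth inhibition is calculated against vehicle-treated cells.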

Assay [2] in a line: NCI Yeast Anticancer Drug Screen. Data for the mec2-1 strain (AID 157). To be noted: S. cerevisiae mec2-1 strain, hits give high values. The method in brief: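 Compounds were applied to mec2-1 yeast cells. Their growth was then compared with that of vehicle-treated cultures to give growth inhibition.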
The nature of assay [3]: NCI Yeast Anticancer Drug Screen. Data for the sgs1 mgt1 strain (AID 161).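 Also: 0% = growth of cultures given vehicle only.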 The note with it: S. cerevisiae sgs1 mgt1 strain, hits give high values. The method in brief: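 Percent growth inhibition was derived by comparing compound-exposed mutant yeast with vehicle-exposed cultures. The strain carries alterations in DNA damage repair.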
A short description of assay [4]: NCI Yeast Anticancer Drug Screen. Data for the cln2 rad14 strain (AID 165).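 Also: 0% = growth equal to vehicle treated cultures.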 The note with it: S. cerevisiae cln2 rad14 strain, hits give high values. The gist of the method:
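Strain: cln2 rad14 yeast, altered in cell cycle control and DNA damage repair. Read-out: growth inhibition vs vehicle.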

A short description of assay [5]: NCI Yeast Anticancer Drug Screen. Data for the bub3 strain (AID 167). To be noted: S. cerevisiae bub3 mutant strain, hits give high values. The gist of the method:
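Inhibition values come from growth of compound-treated mutant yeast normalised to vehicle-treated controls.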

Assay [6] can be described thus: NCI Yeast Anticancer Drug Screen. Data for the mlh1 rad18 strain (AID 175). The note with it: S. cerevisiae mlh1 rad18 strain growth inhibition, hits give high values. The method in brief:
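A repair-deficient yeast strain is exposed to test compound, and growth is scored relative to vehicle-treated controls.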

Setting [7] is: at 5.0 µM (retest, dose inferred, filed as 0.5).
The mark [8] stands for this setting: at 50.0 µM (retest, dose inferred, filed as 5.0).

In the case of `CCCCCCCC/C=C\CCCCCCCCOCC(O)CO` (configuration not stated), the growth inhibition in assay [1] is -8.65% and -26.1%; in assay [2] (at 50.0 µM) it was -25.6% and -20.9%; in assay [3] (at 50.0 µM), -1.8% and -4%; in assay [4] (at 50.0 µM) it was -17.9% and 3.35%; in assay [5] (at 50.0 µM) it was -25.4% and -31.6%; in assay [6] (at 50.0 µM), -27.6% and -20.8%.

For `COc1ccc(NS(=O)(=O)c2ccccc2)cc1`, the growth inhibition in assay [1] is -3.55% and -19.6%; in assay [2] (at 50.0 µM), -2.7% and -17.2%; in assay [3] (at 50.0 µM) it was -3.2% and -6.95%; in assay [4] (at 50.0 µM), -20.7% and -48.8%; in assay [6] (at 50.0 µM), -6.3% and -9.8%.

Regarding `c1ccc(C2NCCNC2c2ccccc2)cc1` (configuration not stated), the growth inhibition in assay [2] (setting [7]) was 0%; in assay [2] (setting [8]), -10%; in assay [2] (at 50.0 µM), 15%; in assay [3] (setting [7]) it was 0%; in assay [3] (setting [8]), -9%; in assay [3] (at 50.0 µM) it was 22.3%. Further, the growth inhibition in assay [4] (setting [7]) is 3%; in assay [4] (setting [8]) it was -6%; in assay [4] (at 50.0 µM), -1.8%; in assay [5] (setting [7]), 4%; in assay [5] (setting [8]) it was 5%; in assay [5] (at 50.0 µM), 55.3%. For the same compound, the growth inhibition in assay [6] (setting [7]) is -3%; in assay [6] (setting [8]), -7%; in assay [6] (at 50.0 µM) it was -19.2%.

As for `CC(C)(N)CCC(=O)O`, the growth inhibition in assay [1] is 10.3% and -0.25%; in assay [2] (at 50.0 µM), 20.9% and 3.7%; in assay [4] (at 50.0 µM), -3.05% and -7.2%; in assay [5] (at 50.0 µM) it was -28.7% and 11.1%; in assay [6] (at 50.0 µM), 6.8% and -3.15%.

As to `OC(c1cc(-c2ccc(C(F)(F)F)cc2)nc(C(F)(F)F)c1)C1CCCCN1` (configuration not stated), the growth inhibition is 24% in assay [2] (setting [7]); 35% in assay [2] (setting [8]); 76.2% (active) in assay [2] (at 50.0 µM); 33% in assay [3] (setting [7]); 60% in assay [3] (setting [8]); 45.5% in assay [3] (at 50.0 µM). For the same compound, the growth inhibition is 31% in assay [4] (setting [7]); 7% in assay [4] (setting [8]); 25.7% in assay [4] (at 50.0 µM); 11% in assay [5] (setting [7]); 36% in assay [5] (setting [8]); 33.5% in assay [5] (at 50.0 µM). Further, the growth inhibition is 34% in assay [6] (setting [7]) and 65% in assay [6] (setting [8]).

For the compound `COC1C(OC(C)=O)CC(=O)OC(C)C/C=C/C=C\C(O)C(C)CC(CC=O)C1OC1OC(C)C(OC2CC(C)(O)C(OC(=O)CC(C)C)C(C)O2)C(N(C)C)C1O` (configuration not stated), the growth inhibition was -0.2% and -2.9% in assay [1]; -22.6% and -34% in assay [3] (at 50.0 µM); -4.95% and 4.75% in assay [4] (at 50.0 µM); -27.1% and -30.9% in assay [5] (at 50.0 µM); -2% and -6.85% in assay [6] (at 50.0 µM).

As to `C/C=C(\C)c1cc(=O)c2c(C)cc3c(c2o1)C(=O)c1c(O)c(C2CC(C)(N(C)C)C(O)C(C)O2)cc(C2CC(N(C)C)C(O)C(C)O2)c1C3=O` (configuration not stated), the growth inhibition was 1.95% and 21.3% in assay [1]; -16% and 10.7% in assay [2] (at 50.0 µM); 14.6% and 17.4% in assay [3] (at 50.0 µM); 3.4% and 25.8% in assay [4] (at 50.0 µM); 8.2% and 9.4% in assay [5] (at 50.0 µM); -5.8% and 10.2% in assay [6] (at 50.0 µM).

For the compound `Oc1ccccc1CNCc1ccccc1O`, the growth inhibition in assay [1] was -6.65% and -16.2%; in assay [2] (at 50.0 µM), -13.5% and -2.7%; in assay [3] (at 50.0 µM) it was -5.5% and -33%; in assay [5] (at 50.0 µM) it was 0.5% and -28.2%; in assay [6] (at 50.0 µM), -1.05% and 3.55%.

On to `CC(C)c1ccc(C(=O)O)cc1`, for which the growth inhibition in assay [1] was 11.3% and 24%; in assay [2] (at 50.0 µM) it was -9.2% and 12.3%; in assay [4] (at 50.0 µM), -8.2% and 5.9%; in assay [5] (at 50.0 µM), -9% and 5.1%; in assay [6] (at 50.0 µM), 20.1% and 22.2%.

As to `CC(O)c1nc2c([nH]1)c(=O)n(C)c(=O)n2C` (configuration not stated), the growth inhibition in assay [1] is -4.3% and -3.1%; in assay [2] (at 50.0 µM) it was -6.2% and -8.9%; in assay [3] (at 50.0 µM) it was -5.6% and -2%; in assay [5] (at 50.0 µM) it was 5.7% and -13.9%; in assay [6] (at 50.0 µM), 9.15% and -23.2%.

Regarding `O=c1cc2oc3cc(O)c(O)cc3c(-c3ccccc3)c-2cc1O`, the growth inhibition in assay [1] was -4.25% and 15.2%; in assay [2] (at 50.0 µM), -16.1% and 32.5%; in assay [3] (at 50.0 µM) it was -3.15% and 25.9%; in assay [4] (at 50.0 µM) it was -5.9% and -23.8%; in assay [5] (at 50.0 µM), -10.2% and 15.9%; in assay [6] (at 50.0 µM), -4.15% and 34.9%.
